Compounds with a hit are over-represented: about 2.4% of the library has one in this group of screens.
p97 ATPase inh – human p97 ATPase inhibition | recombinant p97 ATPase, Kinase-Glo ATP luminescence, 3 h | inhibition, % at 8 µM | hit rate 0.42% among 220,000 | AID 1481; in the data active = inhibition above about 15%;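 also: 0% = DMSO vehicle and 100% = wells lacking enzyme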
Arbovirus inh – arbovirus infection inhibition; arbovirus infection cell-based antiviral screen; inhibition, % at 10 µM; hit rate 0.37% among 200,000; AID 1251; in the data active = inhibition above about 30%
Hck-Nef inh – human Hck-Nef kinase inhibition. P08631. Recombinant Hck-YEEI plus Nef, Z-Lyte FRET kinase assay. inhibition, % at 20 µM. hit rate 0.68% among 220,000. AID 463187;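 active = Hck-Nef kinase inhibition above about 50%, limit read from the data; inactive = inhibition below that limit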;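 also: 0% = DMSO with Hck plus Nef and 100% = Hck alone without Nef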
Target sequence (P08631 whole entry, looked up): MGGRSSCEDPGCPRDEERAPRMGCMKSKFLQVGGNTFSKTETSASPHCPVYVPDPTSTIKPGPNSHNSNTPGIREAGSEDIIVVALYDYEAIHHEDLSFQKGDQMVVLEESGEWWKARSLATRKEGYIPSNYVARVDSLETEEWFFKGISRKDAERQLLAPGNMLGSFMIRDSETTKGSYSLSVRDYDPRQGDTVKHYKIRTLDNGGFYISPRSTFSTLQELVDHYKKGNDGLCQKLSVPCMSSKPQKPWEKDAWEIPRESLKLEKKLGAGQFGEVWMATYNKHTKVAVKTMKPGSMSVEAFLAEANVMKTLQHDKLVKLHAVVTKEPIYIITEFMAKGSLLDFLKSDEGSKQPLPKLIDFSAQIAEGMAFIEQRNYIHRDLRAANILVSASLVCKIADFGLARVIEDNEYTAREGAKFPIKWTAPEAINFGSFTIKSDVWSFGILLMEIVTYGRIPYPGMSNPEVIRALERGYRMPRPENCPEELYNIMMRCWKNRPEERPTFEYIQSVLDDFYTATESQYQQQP
EP2 modulator – EP2 receptor (human) modulation; induction, % at 25 µM; hit rate 0.83% among 260,000; EP2-expressing cells, cAMP HTRF FRET, PGE2 co-stimulation;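 active = compounds whose cAMP rise, as percent of the full-agonist control response, exceeds 60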;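 also: rat C6 glioma line stably carrying human EP2 under a CMV promoter; the protocol text gives 20 µM as final concentration; 100% = response of wells given 1 µM PGE2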
EP2 antag – inhibitors of human EP2 prostaglandin E2 receptor. P43116. C6 glioma cells expressing human EP2, cAMP TR-FRET; cells stimulated with saturating PGE2. hit rate 0.52% among 260,000. inhibition, % at 25 µM;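 active = percent inhibition above 40 after rounding to a whole number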;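 also: rat C6 glioma host cells with rolipram phosphodiesterase inhibitor present; the protocol text gives 20 µM as final concentration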
The depositor's hits bear a star; . = no result given; + = active, no number; ! = not active in a repeat.

SMILES	p97 ATPase inh	Arbovirus inh	Hck-Nef inh	EP2 modulator	EP2 antag
FC(F)(F)c1cccc(Oc2ccc3c(C(F)(F)F)cc(C(F)(F)F)nc3n2)c1	4	51*	1	7	10
CC1(C)Cc2c(sc3[nH]c(=S)n(Cc4ccco4)c(=O)c23)CO1	8	6	2	37	40*
CN1CCN(C2=C(Cl)C(=O)C(c3cnc(N4CCCCC4)s3)=C(Cl)C2=O)CC1	4	-32	-1	-57	104*
Cc1cc(C2(c3ccc(O)c(C)c3)OC(=O)c3ccccc32)ccc1O	4	-32	3	60	9
CC(=O)NCC1=C(NC(C)=O)C2CC1C(C)(C)C2C (stereo unspecified)	0	31*	13	13	.
Cc1ccc(NC(=O)CSc2nnnn2-c2ccc3c(c2)OCO3)c(C)c1	.	.	.	-84	10
CCOC(=O)N1CCN(c2nc(C(F)(F)F)nc3c(C)cc(C)cc23)CC1	-1	4	7	32	8
Cc1cc2cc3c(cc2nc1SCc1ccc(C(=O)O)cc1)OCO3	.	.	.	-78	12
Nc1nnnn1CC(=O)N/N=C/c1cc([N+](=O)[O-])ccc1Cl	8	5	-3	34	6
O=C1OC(c2cccs2)=N/C1=C/c1ccc(-c2cccc(C(=O)O)c2)o1	1	13	116*	-49	2
COc1ccccc1C(=O)Nc1cc(Cl)ccc1O	15*	7	-2	-46	27
CCSc1nc(C)c(C(C)=O)cc1C#N	4	10	5	31	7
CC1=c2c(oc3cc(O)c(Nc4c(C)cc(O)cc4O)c(C)c23)=CC(=O)C1=Nc1c(C)cc(O)cc1O	.	.	.	-7	53*
CC1CCc2c(sc3ncn(CC(=O)Nc4ccc(F)cc4)c(=O)c23)C1 (stereo unspecified)	.	.	.	-9	15
CCOc1ccc(-c2cc(-c3ccc(OC)c(OC)c3)c(C#N)c(N)n2)cc1	.	.	.	80*	12
CN(C#N)c1nc(Cl)nc(Nc2cccc(Cl)c2)n1	15*	3	0	2	6
Cn1c(SCC#N)nnc1-c1ccc(Br)cc1	.	.	.	-13	1
COCCn1c(=O)n(CC(=O)N(C)C)c2cccnc21	.	.	.	-29	4
CC(C)=CCc1c2c(c3occ(-c4ccc(O)c(O)c4)c(=O)c3c1O)C=CC(C)(C)O2	.	.	.	37	41*!
COc1cccc(NC(=O)CSc2nc3cc(OC)ccc3cc2C#N)c1	.	.	.	67*	6
CCN(CC)c1ccc2c(C)c(Cl)c(=O)oc2c1	0	6	+	10	3
N=C(N)c1ccc(N=Nc2c(O)ccc3c2[nH]c2ccccc23)cc1	.	.	.	-23	51*
CCc1cc2c(CN3CCN(CC)CC3)cc(=O)oc2cc1O	-5	6	22	15	1
CCOc1ccc2[nH]c(=O)c(CN(Cc3cccs3)C(CC)c3nnnn3C3CCCC3)cc2c1 (stereo unspecified)	.	.	.	62*	6
C=C[C@@]1(C)CC(=O)[C@@]2(O)[C@](C)(O1)[C@@H](OC(C)=O)[C@@H](O)C1C(C)(C)CC[C@H](O)[C@@]12C (stereo partly specified)	.	.	.	104*	8
SMILES	p97 ATPase inh	Arbovirus inh	Hck-Nef inh	EP2 modulator	EP2 antag
CCCCCCn1c(=O)c(Cc2ccccc2)c(O)c2ccccc21	3	10	31	22	4
CSc1nc2sc3c(c2c2nnnn12)CCCC3	3	10	0	14	66*
CCc1cc2ccccc2nc1SCC(=O)NCCc1ccc(OC)c(OC)c1	.	.	.	61*	15
CCOC(=O)c1c(NC(=O)C2COc3ccccc3O2)sc(C)c1C (stereo unspecified)	4	9	3	44	11
COc1ccc(NC(=S)NCCc2c[nH]c3ccccc23)c(OC)c1	-1	5	3	-58	55*
COc1ccc(C(=O)Nc2ccc(Cl)cc2C(=O)NCc2ccco2)cc1	0	-16	1	54	4
Cc1cc(C)c2c(=O)n(CC(=O)Nc3ccc(Cl)cc3)sc2n1	5	.	-43	-79	98*
CCn1c(=O)oc2cc(S(=O)(=O)N(Cc3cccnc3)C3CC3)c(Cl)cc21	.	.	.	-55	-1
O=C(/C=C/c1ccccc1)NC1CC2CCCC(C1)N2Cc1cccs1 (stereo unspecified)	.	.	.	-97	49*
CNc1oc(/C=C/c2ccccc2)nc1C#N	2	-2	20	-12	12
Cc1[nH]c(=O)[nH]c(=O)c1Cc1cccc2ccccc12	5	8	22	-6	10
Cc1nc2cc(NC(=O)/C=C/c3ccc(N(C)C)cc3)ccc2s1	.	.	.	-117	82*
COCCN1C=C(C(=O)OC)C(c2ccccc2C(F)(F)F)C(C(=O)OC)=C1	-5	1	65*	49	.
Cc1cccc(/C(N)=N/OC(=O)COc2ccc(Cl)cc2)c1	4	36*	21	12	6
CC(=O)Nc1ccc(S(=O)(=O)NCc2ccc3c(c2)cc(C)n3C)cc1	17*	-5	0	-18	15
Cc1c(C(=O)O)cccc1-n1c(C)cc(/C=N/Nc2ccc([N+](=O)[O-])cn2)c1C	4	.	62*	-17	10
Fc1cccc(Nc2nc(Cl)nc(Cl)n2)c1	1	-1	17	34	10
CNC(=S)N(Cc1ccccc1)Cc1nc2sc3c(c2c(=O)[nH]1)CCCC3	.	.	.	-29	12
CCCC(C(=O)NC1CCCC1)N(C(=O)c1snc(C(N)=O)c1N)c1ccc(F)c(Cl)c1 (stereo unspecified)	.	.	.	-6	7
Clc1ccc(-c2nnnn2-c2ccc(Cl)cc2)cc1	3	.	18	-43	7
c1cnc(N2CCN(c3nc4ccccc4n4cnnc34)CC2)nc1	0	-16	2	-15	3
CC(C)N1CCC(N(C)C(=O)Cn2c(-c3cccs3)cc3cccnc32)CC1	.	.	.	-12	8
C/C(=N\NC(=O)c1ccccc1O)C1C(=O)c2ccccc2C1=O	5	18	6	-30	6
COc1cccc(OCc2cc(/C=N/Nc3ccc(C(=O)O)cc3)ccc2OC)c1	-2	.	18	62*	9
COc1ccc(NC(=O)CSc2nnc(CNc3nc(-c4ccccc4)cs3)n2C)cc1	.	.	.	-20	7
SMILES	p97 ATPase inh	Arbovirus inh	Hck-Nef inh	EP2 modulator	EP2 antag
CCc1ccc(C(=O)Nc2ccc(S(=O)(=O)Nc3nc(C)cc(C)n3)cc2)o1	-8	106*	-10	20	8
CC(=O)c1cc(C#N)c(SCCC(C)C)nc1C	1	-2	8	61*	5
NC(=O)c1cn(-c2ccccc2)nc1-c1cc2ccccc2oc1=O	5	5	2	98*	0
CO/N=C/NC(=O)NOCc1ncc(C(F)(F)F)cc1Cl	-5	3	8	28	-6
O=C(CN1CCOCC1)Nc1sc2c(c1C(=O)c1cccc(F)c1)CCC2	.	.	.	68*	10
NS(=O)(=O)c1cc(Br)c(N=Nc2ccc(O)c3ncccc23)c(Br)c1	.	.	.	-17	47*
Cc1cccc2cc(CN(Cc3cccs3)C(=O)Nc3ccc(F)cc3)c(=O)[nH]c12	.	.	.	-2	11
COc1ccc(-c2ccc(=O)n(CC3CCN(C(=O)c4ccco4)CC3)n2)cc1OC	.	.	.	-4	.
C=CCn1c(=O)/c(=C2/Sc3ccccc3N2C)s/c1=C1\C(=O)NN=C1C	.	.	.	5	8
